Screening results from PubChem.
An excerpt weighted towards active compounds, which were near 10% of everything screened.
GLS inhibitor = qHTS for Inhibitors of Glutaminase (GLS); Glutaminase kidney isoform, mitochondrial (Homo sapiens), O94925; GLS enzymatic activity, qHTS titration; Potency, µM (doses to about 45.5 µM), inactives show at the highest dose activity change, negative = inhibition, hits mostly inhibitors; actives 0.21% (n = 410,000); AID 624170, 2012; note: % is set by controls: 0 for no effect and ±100 for the full control effect
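hKGA; 45 mM KH2PO4 pH 8.2 + 0.02% Tween-20; cpd via pin tool; 1 mM Gln soln; GluOx/HRP/Amplex Red; RT 30 min; fluor. t0 & final.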
HP1b chromo inh = HTS for Inhibitors of HP1-beta Chromodomain Interactions with Methylated Histone Tails; AID 540317, 2011; actives 0.56% (n = 390,000); Potency, µM (series often up to 114 µM), inactives show at the highest dose activity change, negative = inhibition, actives largely listed as inhibitors; AlphaScreen HP1-beta / biotin-H3K9me3 peptide binding; note: nearly all actives have a fitted effect of over 70% in size
Target sequence (P83916 whole entry, looked up): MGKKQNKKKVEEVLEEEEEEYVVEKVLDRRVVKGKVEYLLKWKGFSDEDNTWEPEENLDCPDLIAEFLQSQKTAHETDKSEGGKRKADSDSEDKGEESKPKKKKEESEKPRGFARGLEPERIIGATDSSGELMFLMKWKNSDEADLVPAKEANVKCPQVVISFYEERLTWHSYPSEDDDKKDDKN
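HP1-beta protein (50 nM final) preincubated 30 min at room temperature with biotinylated H3(1-18)K9me3 peptide (50 nM) in PBS pH 7.4, 0.01% Tween-20, then compound added for 30 min. AlphaScreen streptavidin donor/nickel chelate acceptor beads (10 ug/mL final), 30 min dark, luminescence read.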
BAZ2B inh = qHTS Assay for Inhibitors of BAZ2B; AID 504333, 2011; Potency, µM (titrated, usually from 114 µM), for inactives: at the highest dose activity change, negative = inhibition, most hits filed as inhibitors; AlphaScreen BAZ2B-H3K14Ac peptide displacement; Bromodomain adjacent to zinc finger domain protein 2B (Homo sapiens), Q9UIF8; actives 4.4% (n = 360,000); note: % is set by controls: 0 for no effect and ±100 for the full control effect; nearly all actives have a fitted effect of over 60% in size
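AlphaScreen displacement of biotin-H3(5-23)K14Ac peptide (50 nM final) from BAZ2B (50 nM final) in PBS pH 7.4, 0.01% Tween-20; complex preformed 30 min RT, then compounds (top 110 uM) 30 min RT, beads 20 min dark.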
G9a inh = qHTS Assay for Inhibitors of Histone Lysine Methyltransferase G9a. Histone-lysine N-methyltransferase EHMT2 (Homo sapiens), Q96KQ7. G9a H3K9 monomethylation, AlphaScreen, 2 h. Potency, µM (top dose mostly 102 µM), for inactives: at the highest dose activity, negative = inhibition, actives largely listed as inhibitors. actives 8.8% (n = 350,000). AID 504332, 2011; note: % is set by controls: 0 for no effect and ±100 for the full control effect; nearly all actives have a fitted effect of over 75% in size
Target sequence (Q96KQ7 913-1193 limits assumed): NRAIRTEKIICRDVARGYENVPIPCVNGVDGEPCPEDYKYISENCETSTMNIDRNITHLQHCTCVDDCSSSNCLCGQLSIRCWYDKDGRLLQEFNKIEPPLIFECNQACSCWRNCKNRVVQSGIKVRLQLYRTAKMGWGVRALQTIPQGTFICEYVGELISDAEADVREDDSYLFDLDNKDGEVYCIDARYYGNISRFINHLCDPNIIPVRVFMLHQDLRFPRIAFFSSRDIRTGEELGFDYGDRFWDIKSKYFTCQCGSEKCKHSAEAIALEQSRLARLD
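Using a bead-based AlphaScreen, monomethylated H3K9 product from 2 h room-temperature reactions (G9a 20 nM, peptide 500 nM, SAM 20 uM) was detected with 0.5 ug/mL rabbit anti-H3K9me1 antibody.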
JMJD2A Tudor inh = qHTS Assay for Inhibitors of JMJD2A-Tudor Domain; AlphaScreen JMJD2A-Tudor / H3K4me3 peptide binding; actives 4.4% (n = 390,000); AID 504339, 2011; Potency, µM (top dose mostly 114 µM), without a hit: top-dose activity change, negative = inhibition, hits mostly inhibitors; Lysine-specific demethylase 4A (Homo sapiens), O75164; note: % is set by controls: 0 for no effect and ±100 for the full control effect; nearly all actives have a fitted effect of over 50% in size
* = called active by the depositor; [ ] = another dose, or the depositor's remark. Calls come from the whole dose curve; as a rule, active = well fitted curve in the direction sought with a large enough effect; inconclusive = small, poorly fitted or top-dose-only effect, or another doubt; inactive = no such curve, though single readings can be large; an effect the other way counts as inactive or inconclusive. Potency is the fitted concentration of half-maximal effect.

Screening Cc1ccc(OCC(=O)c2ccc(Cl)s2)c([N+](=O)[O-])n1 returned GLS inhibitor 18.2%, HP1b chromo inh -13.3%, BAZ2B inh 50.1µM*, G9a inh 50.1µM* and JMJD2A Tudor inh 56.2µM*.
`CCOC(=O)C1=C(N)Oc2cc(O)ccc2C1c1cccc([N+](=O)[O-])c1` (centres undefined) gave GLS inhibitor -2.4%, HP1b chromo inh -17.1%, BAZ2B inh 39.8µM* and JMJD2A Tudor inh inconclusive.
For O=C(C[C@H]1C[C@@H]2c3cc(NC(=O)c4cccnc4)ccc3O[C@@H]2[C@H](CO)O1)NCc1ccncc1 the results were GLS inhibitor 2.6%.
`CC(=O)Nc1ccc(C(=O)NCCCSc2ccccc2)cc1` gave GLS inhibitor 6.5%, HP1b chromo inh 53.5% and JMJD2A Tudor inh 10.3%.
Screening COc1cc(/C=C2\C(=N)N3N=C(S(C)(=O)=O)SC3=NC2=O)ccc1OC(=O)c1ccco1 returned GLS inhibitor 4.6%, HP1b chromo inh -11.8%[57 µM], BAZ2B inh 50.1µM*, G9a inh 44.7µM* and JMJD2A Tudor inh inconclusive.
Screening Cc1nc2c(nnn2Cc2ccccc2Cl)c(=O)[nH]1 returned GLS inhibitor -0.4%, HP1b chromo inh 33.4%, BAZ2B inh -5.3%, G9a inh 0.5%[0.501 µM] and JMJD2A Tudor inh 3.4%.
For COc1ccc(S(=O)(=O)N2CCN(C)CC2)cc1NC(=O)c1ccccc1 the results were GLS inhibitor -9.3%, HP1b chromo inh 45.8%, BAZ2B inh -15.4%, G9a inh -14.3% and JMJD2A Tudor inh -1.4%.
`O=C(O)Cn1cccc1C(=O)c1ccccc1` gave GLS inhibitor -4.4%, HP1b chromo inh 56.4%, BAZ2B inh 5.6%, G9a inh 56.2µM* and JMJD2A Tudor inh 20.1%.
CC1(C(=O)Nc2ccc(Cl)c(C(F)(F)F)c2)Cc2c(-c3ccc4c(c3)OCO4)ccnc2O1 (centres undefined) was read as GLS inhibitor 5.0%.
`CN(CCc1cn[nH]c1)C(=O)CC1C(=O)NCCN1Cc1ccccc1C(F)(F)F` (centres undefined) gave GLS inhibitor 0.2%, HP1b chromo inh 42.1%, BAZ2B inh -18.0%, G9a inh 44.7µM* and JMJD2A Tudor inh -14.0%.
For O=C(O)Cn1c(SCc2ccccc2)nc2ccccc21 the results were GLS inhibitor 10.5%, HP1b chromo inh 35.8%, BAZ2B inh -5.2%, G9a inh -36.1% and JMJD2A Tudor inh -9.4%.
For OC(CNc1ccccc1)Cn1ccc2ccccc21 (centres undefined) the results were GLS inhibitor -3.8%, HP1b chromo inh inconclusive, BAZ2B inh 35.5µM*, G9a inh 31.6µM* and JMJD2A Tudor inh 3.98µM*.
Screening CC(C)c1ccc(NC(=O)c2cccnc2)cc1 returned GLS inhibitor 0.4%, HP1b chromo inh 106.8%, G9a inh 7.4%[59 µM] and JMJD2A Tudor inh -6.4%.
O=C(CC(NC(=O)C(F)(F)F)c1ccccc1)Nc1nnc(CCc2ccccc2)s1 (centres undefined) was read as GLS inhibitor 6.3%, HP1b chromo inh -11.8%, BAZ2B inh 9.0%, G9a inh 10µM* and JMJD2A Tudor inh -17.0%.
Screening Cc1ccc(CNC(=O)c2cc3cc(C)ccc3n2C)cc1 returned GLS inhibitor 1.2%, HP1b chromo inh 26.5%, BAZ2B inh -6.5%, G9a inh inconclusive and JMJD2A Tudor inh -5.3%.
For C[N+]1(C)CCN(C[C@@](O)(c2ccccc2)C2CCCCC2)CC1 the results were GLS inhibitor -2.2%.
CN1CCN(C(=O)c2cccc(S(=O)(=O)N3CCCC3)c2)CC1 was read as GLS inhibitor 5.8%, HP1b chromo inh 36.2%, BAZ2B inh -5.0%, G9a inh -3.0%[12.7 µM] and JMJD2A Tudor inh -9.3%.
For C=C1C(=O)[C@]23[C@H](O)[C@H]1CC[C@H]2[C@@]12COC3(O)[C@H](O)[C@@H]1C(C)(C)CC[C@@H]2O the results were G9a inh 7.08µM*.
`Cc1ccc(S(=O)(=O)NC(=O)C2(C)CCN2C(=O)CC2CCCC2)cc1` (centres undefined) gave GLS inhibitor 3.5%.
Screening CCCC(C)C(=O)Nc1nc(C)c(-c2csc(Nc3cc(OC)ccc3OC)n2)s1 (centres undefined) returned GLS inhibitor 1.5%, HP1b chromo inh -6.2%, BAZ2B inh inconclusive, G9a inh 14.1µM* and JMJD2A Tudor inh inconclusive.
For O=C(NC1(C(F)(F)F)C(=O)Nc2c1c(=O)[nH]c(=O)n2Cc1ccco1)C1CCCCC1 (centres undefined) the results were GLS inhibitor -4.3%, HP1b chromo inh 3.1%, BAZ2B inh 2.6%, G9a inh 79.4µM* and JMJD2A Tudor inh 79.4µM*.
Screening O=C1CCCC2=C1C1(CCCC1)N=C(Nc1nc3cc(-c4ccccc4)ccc3o1)N2 returned GLS inhibitor -15.7% and JMJD2A Tudor inh inconclusive.
Screening O=C(COC(=O)c1ccc2ncsc2c1)NC(=O)NCc1ccccc1 returned GLS inhibitor inconclusive, HP1b chromo inh 2.0%, BAZ2B inh -18.8%, G9a inh -7.8% and JMJD2A Tudor inh -15.9%.
Screening O=C1NC[C@@H](CCCCN2C[C@H](Cc3ccc(O)cc3)N(CCC3CCCCC3)C(=O)C2=O)N(CC2CCCCC2)C1=O returned GLS inhibitor 2.4%.
Screening CSC(=NCc1ccc(F)cc1)NS(=O)(=O)c1cccs1 returned GLS inhibitor -9.5%, HP1b chromo inh 68.9%, BAZ2B inh 6.5%, G9a inh -12.5% and JMJD2A Tudor inh -9.2%[57.1 µM].
`O=C(COc1cccc(Cl)c1)Nc1ccc(N2CCOCC2)cc1` gave GLS inhibitor 32.8%, HP1b chromo inh 13.1%, BAZ2B inh 2.9%, G9a inh 79.4µM* and JMJD2A Tudor inh -28.8%.
Screening O=C(Nc1cc(=O)[nH]c2ncnn12)c1ccc(Cl)cc1Cl returned GLS inhibitor 4.6%, HP1b chromo inh 15.9%, BAZ2B inh -1.9%, G9a inh 8.91µM* and JMJD2A Tudor inh 79.4µM*.
`CN1CCCC(OC(=O)COc2ccccc2)C1` (centres undefined) gave GLS inhibitor 12.3%, HP1b chromo inh 10.7%, BAZ2B inh -4.5%, G9a inh 50.1µM* and JMJD2A Tudor inh -5.0%.
CCN(CC)C(=O)c1sc2nc(-c3ccncc3)[nH]c(=O)c2c1C was read as GLS inhibitor -5.6%, HP1b chromo inh 38.2%, BAZ2B inh -2.4%, G9a inh 26.1%[59 µM] and JMJD2A Tudor inh -4.8%.
